Screening data as filed in PubChem.
SARS PLpro yeast – inhibitors of SARS-CoV papain-like protease in yeast | Potency, µM (highest dose often 32.9 µM), usual class: activators | AID 485353 | 330,000 compounds, 0.19% hits | S. cerevisiae expressing SARS-CoV PLpro, growth rescue; calls by dose curve; also: nearly all actives have a fitted effect of over 55% in size
Pf growth 48h – P. falciparum growth inhibition at 48 hours (one generation); P. falciparum luciferase growth in erythrocytes, 48 h; Potency, µM (series often up to 28.7 µM), usual class: inhibitors; 310,000 compounds, 5.9% hits; AID 504832
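Luciferase-expressing P. falciparum in infected erythrocytes (2% hematocrit, 0.1% parasitemia final) in RPMI 1640/0.5% Albumax were exposed to compound for 48 hours at 37 C, 5% CO2; growth read as luminescence.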
Pf growth 96h – inhibits malaria parasite growth, 96 h. 320,000 compounds, 6.9% hits. AID 504834. P. falciparum luciferase reporter growth, 96 h. Potency, µM (top dose mostly 28.7 µM), most hits filed as inhibitors
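Infected RBCs, 2% Hct / 0.05% parasitemia final; luciferase-reporter P. falciparum; cpd 96 h, 37 C, 5% CO2; luciferase detection reagent; luminescence.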
AMA1 RON2 block – disrupts binding of P. falciparum AMA1 to RON2 | 360,000 compounds, 0.2% hits | AlphaScreen AMA1-biotinylated RON2 peptide binding | Potency, µM (highest dose often 58.2 µM), usual class: inhibitors; also: nearly all actives have a fitted effect of over 45% in size
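AMA1 (3D7) with his tag at 25 nM final met compounds first, then biotinylated RON2 peptide at 25 nM; detection used donor plus acceptor beads, 10 µg/mL apiece, read by AlphaScreen after 30 min at room temperature.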
HCV inhibitor – inhibitors of hepatitis C virus infection | Huh7.5.1 HCVcc-Cre infection, luciferase reporter, 44 h | Potency, µM (doses to about 41.8 µM), usual class: inhibitors | 340,000 compounds, 3.4% hits
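After 44 h co-culture of compound, cells and HCVcc-Cre (~0.5 moi), substrate is added for 15 min at room temperature and luciferase measured over 15 sec. Cells were seeded at 1,000/well and pre-cultured 4 h.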
NS1 function inh – inhibitors of influenza NS1 protein function; Potency, µM (doses to about 46.1 µM); 270,000 compounds, 0.4% hits; AID 2326; calls by dose curve; also: actives are rising curves; nearly all actives have a fitted effect of over 50% in size
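A cell-based growth assay was used: compounds that relieve NS1-induced slow growth of budding yeast raise OD600. Assay medium was yeast nitrogen base with ammonium sulphate and -URA supplement, pH 6.0, with 2% galactose.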
Each line names hits and unclear results; the compound was inactive in the other large screens; ! = a repeat was not active. Sampled rows, rich in hits. Any-hit rate of the full collection: about 12%. Unless noted, calls follow the shape of the dose curve; as a rule, active = well fitted curve in the direction sought with a large enough effect; inconclusive = small, poorly fitted or top-dose-only effect, or another doubt; inactive = no such curve, though single readings can be large; an effect the other way counts as inactive or inconclusive.

Cc1nc(C)c(C(=O)NNS(=O)(=O)c2ccc3ccccc3c2)s1	HCV inhibitor 13µM
O=C(Nc1ccccc1)N(CCCN1CCOCC1)Cc1cc2cc3c(cc2[nH]c1=O)OCCO3	Pf growth 48h 13µM
CSCC[C@H](NC(=O)C(C)(C)Oc1ccc(Cl)cc1)c1nc2ccccc2[nH]1	Pf growth 48h inconclusive, Pf growth 96h 10.4µM
CCOc1ccc(CCNC(=O)c2cc([N+](=O)[O-])ccc2N2CCOCC2)cc1OCC	Pf growth 48h inconclusive, Pf growth 96h inconclusive, HCV inhibitor inconclusive
Cc1nnc2sc(SCC(=O)N3CCCCC3)nn2c1=O	Pf growth 48h 2.62µM, Pf growth 96h 0.828µM
COc1ccc(NC(=O)COc2ccccc2Cc2ccccc2)cc1S(=O)(=O)N1CCOCC1	Pf growth 48h 11.7µM, Pf growth 96h 5.22µM, HCV inhibitor inconclusive (no result: NS1 function inh)
COc1ccc(C2C(C#N)=C(N)N(N(C)C)C3=C2C(=O)CCC3)cc1 (centres undefined)	Pf growth 96h 2.33µM
CCOc1ccc(NC(=O)[C@@H](NC(=O)c2ccccc2Br)C(C)C)cc1	Pf growth 96h 15µM (no result: Pf growth 48h)
Oc1ccc2c3c1O[C@H]1[C@@H](O)CC[C@@]4(O)C(C2)N(CC2CCC2)CCC314 (some centres undefined)	Pf growth 48h inconclusive, Pf growth 96h 3.4µM (no result: SARS PLpro yeast, AMA1 RON2 block, HCV inhibitor)
Cc1cc2nc3c(nc2cc1C)C1(C(=O)N(C)C)CCC3(C)C1(C)C (centres undefined)	Pf growth 48h inconclusive (no result: Pf growth 96h)
CCOc1ccc(-c2c[n+]3c(n2-c2ccccc2)CCCCC3)cc1	Pf growth 48h 1.2µM, Pf growth 96h 0.93µM, HCV inhibitor inconclusive
C[C@@H](C(=O)Nc1ccc2ccccc2c1)[C@@H]1C[C@@]1(C)[C@@H](NC(=O)c1cnccn1)c1ccccc1	Pf growth 48h inconclusive, Pf growth 96h inconclusive, NS1 function inh inconclusive
COc1ccc(OCCSc2nc3ccccc3n2CCC(=O)O)cc1	none
COc1ccc(NS(=O)(=O)c2ccc(N3CCOCC3)c(N)c2)cc1	HCV inhibitor 6.31µM (no result: NS1 function inh)
COc1cc(/C=C(/C#N)c2nc(-c3cc4ccccc4oc3=O)cs2)cc([N+](=O)[O-])c1O	Pf growth 48h 2.33µM, Pf growth 96h inconclusive (no result: AMA1 RON2 block, HCV inhibitor)
CCC(=O)Nn1cnc2c(c1=O)C1(CCCCC1)Cc1ccccc1-2	none (no result: Pf growth 96h)
CCOC(=O)C(NC(=O)c1ccc(OC)cc1)(OCC1(CC)COC1)C(F)(F)F (centres undefined)	Pf growth 48h 13µM, Pf growth 96h 13µM
COc1ccc(-n2c(=O)c(CCC(=O)N3CCC(C)CC3)nc3ccccc32)cc1	Pf growth 48h 9.3µM, Pf growth 96h inconclusive, HCV inhibitor inconclusive (no result: NS1 function inh)
CCOc1ccc(CCNC(=O)COC(=O)c2cc(OC)c(OC)c(OC)c2)cc1OCC	Pf growth 48h inconclusive (no result: AMA1 RON2 block, HCV inhibitor, NS1 function inh)
CCOc1cc2[nH]c(=S)n(Cc3ccc(C(=O)NCCN(CC)CC)cc3)c(=O)c2cc1OCC	Pf growth 48h 2.6µM, HCV inhibitor inconclusive
O=c1oc2ccccc2c(O)c1/C=N/c1nc(-c2ccc(O)c(O)c2)cs1	none (no result: SARS PLpro yeast, Pf growth 48h, Pf growth 96h, AMA1 RON2 block, HCV inhibitor)
COC(=O)c1ccccc1NC(=O)Cn1c(=O)n(CCC(=O)NC2CCN(Cc3ccccc3)CC2)c(=O)c2ccccc21	Pf growth 96h 9.3µM
COC(=O)C1=C(C)NC2=C(C(=O)CC(C)(C)C2)C1c1cn(Cc2ccc(Br)cc2)nc1-c1ccccc1 (centres undefined)	Pf growth 48h 13.1µM, Pf growth 96h inconclusive, HCV inhibitor inconclusive, NS1 function inh inconclusive
CC1(C)CC(=O)C(C=NCC(O)c2ccccc2)=C(O)C1 (centres undefined)	Pf growth 96h 7.38µM
COC(=O)[C@@]12CCCN1[C@H](c1ccc(-c3cccc(Cl)c3)cc1)[C@H]1C(=O)N(C)C(=O)[C@H]12	Pf growth 48h 6.6µM, Pf growth 96h 13µM, HCV inhibitor inconclusive (no result: NS1 function inh)
C[C@H]1C=C(C(=O)O)O[C@@H](OCc2ccc(CO)cc2)C1	none (no result: SARS PLpro yeast, Pf growth 48h, Pf growth 96h, NS1 function inh)
OC1(C(F)(F)F)CC(c2ccc3ccccc3c2)=NO1 (centres undefined)	none
COc1ccc(N(CC(=O)N2CCN(c3cccc(Cl)c3)CC2)S(=O)(=O)c2c(C)noc2C)cc1	Pf growth 48h 10µM, Pf growth 96h inconclusive, HCV inhibitor inconclusive
Cc1noc(C)c1-c1nnc(-c2ccc(OC(F)(F)F)cc2)o1	none
O=c1c2c3c(sc2n(CCN2CCCC2)c(=O)n1Cc1ccco1)CCCCC3	Pf growth 48h inconclusive, HCV inhibitor 10µM, NS1 function inh inconclusive
COc1cc(CNC2CCCCCCC2)c(Br)cc1OCCO	Pf growth 48h inconclusive, Pf growth 96h inconclusive, HCV inhibitor inconclusive
CC(=O)c1c(C)n(CCc2ccc(Cl)cc2)c2ccc(O)cc12	Pf growth 96h 5.86µM
CSCCNC(=O)Nc1c(-c2c(Cl)cccc2Cl)noc1C	none
Cc1cc(C(=O)CCl)c(C)n1CCc1ccc(Cl)cc1	Pf growth 48h inconclusive, Pf growth 96h 8.28µM, HCV inhibitor 10µM
Cc1cc(C)c2c(c1)C1C=CCC1C(c1ccc(S(=O)(=O)N3CCOCC3)cc1)N2 (centres undefined)	Pf growth 48h inconclusive, Pf growth 96h inconclusive
c1ccc(-c2nnc(CSc3ccc4c(c3)OCCO4)o2)cc1	none (no result: NS1 function inh)
CC1(C)OC(=O)N(c2ccccn2)C1(C)O (centres undefined)	none
O=C(CSc1nnnn1C1CC2C=CC1C2)Nc1ccc(C(=O)O)cc1 (centres undefined)	Pf growth 96h inconclusive (no result: NS1 function inh)
O=c1nc(Nc2ccc([N+](=O)[O-])cc2)[nH]c(=O)[nH]1	none (no result: Pf growth 48h)
CCN(CC)S(=O)(=O)c1ccc2nc(SC)sc2c1	Pf growth 48h inconclusive (no result: Pf growth 96h)
Nc1nonc1-n1nnc(C(=O)N/N=C/c2cccnc2)c1-c1ccccc1	Pf growth 48h inconclusive, Pf growth 96h 11.7µM
CCOC(=O)Cn1cc(/C=C/[N+](=O)[O-])c2ccccc21	Pf growth 48h inconclusive, HCV inhibitor inconclusive
O=S(=O)(O)C(c1ccccc1)[C@@H](O)c1ccccc1 (some centres undefined)	none (no result: SARS PLpro yeast, Pf growth 48h, Pf growth 96h, AMA1 RON2 block, HCV inhibitor)
COc1cc(Cc2cnc(N)nc2N)cc(OC)c1OC	Pf growth 48h 1.51µM, Pf growth 96h 2.13µM!
COCc1ccc(C(=O)N2CCCC(N3CCN(c4ccc(F)cc4)CC3)C2)o1 (centres undefined)	Pf growth 48h inconclusive
CN1CCN(C(CNC(=O)c2ccc(Br)o2)c2ccc(F)cc2)CC1 (centres undefined)	none (no result: NS1 function inh)
COC(=O)c1ccc(Cn2cc(/C=C\[N+](=O)[O-])c3ccccc32)o1	Pf growth 48h 4.7µM, Pf growth 96h inconclusive
